HCMV antiviral: blocks human cytomegalovirus replication; HFF cells, HCMV-luciferase reporter, 72 h; stronger effect = lower value; activity change, negative = inhibition, % at 57.5 µM; hit rate 4.5% among 410,000; AID 1259415; in the data active means activity change below about -60%; inconclusive means no clear call, values can overlap the other calls; inactive means above about -39%
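After 16 h attachment at 37C, HFF cells received test compound and HCMV-luciferase (1 PFU/cell); reporter luminescence read 72 h later, data normalized against buffer-only and known inhibitor Salinomycin.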
FMDV antiviral: blocks foot and mouth disease virus; FMDV antiviral cell-based qHTS; Potency, µM (doses to about 57.9 µM), for inactives: at the top dose activity change, negative = inhibition, usual class: inhibitors; hit rate 1.2% among 410,000; AID 1159524; calls by dose curve; tested in HEK293T cells; further: read-out not given here; potency means the concentration at half of the fitted maximal effect; nearly all actives have a fitted effect of over 45% in size
AmpC inh detg: inhibitors of E. coli AmpC beta-lactamase with detergent; hit rate 0.041% among 370,000; P00811; AID 485294; Potency, µM (doses to about 114 µM), without a hit: top-dose activity change, negative = inhibition, usual class: inhibitors; AmpC hydrolysis of nitrocefin, absorbance 480 nm, 0.01% Triton;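 further: potency means the concentration at half of the fitted maximal effect; 0% = no-compound wells and -100% = no-enzyme wells; nearly all actives have a fitted effect of over 25% in size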
Target sequence (P00811 whole entry, looked up): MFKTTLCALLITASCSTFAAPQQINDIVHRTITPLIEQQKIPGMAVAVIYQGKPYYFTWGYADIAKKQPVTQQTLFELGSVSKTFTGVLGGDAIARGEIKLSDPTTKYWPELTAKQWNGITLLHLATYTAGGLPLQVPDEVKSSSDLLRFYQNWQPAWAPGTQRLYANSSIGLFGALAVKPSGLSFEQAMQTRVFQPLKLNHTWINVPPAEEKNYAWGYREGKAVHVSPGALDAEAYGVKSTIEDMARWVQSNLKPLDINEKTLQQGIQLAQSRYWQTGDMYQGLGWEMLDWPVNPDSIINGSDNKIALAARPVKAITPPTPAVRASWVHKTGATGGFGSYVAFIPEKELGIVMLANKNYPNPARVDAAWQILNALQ
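AmpC (5.3 nM in the dispensed reagent) in 20 mM phosphate pH 7.0 with 0.01% (detergent screen) or 0.0001% Triton X-100 was preincubated with compounds for 15 min at room temperature. Nitrocefin was then added from an 800 uM solution, and hydrolysis was followed at 480 nm.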
AmpC inh no detg: blocks E. coli AmpC beta-lactamase in detergent-free assay; P00811; AmpC nitrocefin hydrolysis, absorbance 480 nm, 0.0001% Triton; Potency, µM (highest dose often 57.1 µM), inactives show at the top dose activity change, negative = inhibition, usual class: inhibitors; hit rate 0.52% among 330,000;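 further: potency means the concentration at half of the fitted maximal effect; plate controls were no compound for no effect and no enzyme for full effect; nearly all actives have a fitted effect of over 20% in size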
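20 mM phosphate pH 7.0 + 0.01% (detergent screen) or 0.0001% Triton X-100; 5.3 nM AmpC reagent; cpd preinc 15 min RT; nitrocefin (800 uM stock) to start; A480 q20 s × 4 min; Activity was normalised to no-enzyme and no-compound control wells.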
HCV inhibitor: HCV inhibition | hit rate 3.4% among 340,000 | Huh7.5.1 HCVcc-Cre infection, luciferase reporter, 44 h | Potency, µM (series often up to 41.8 µM), for the others: at the top dose activity change, negative = inhibition, actives largely listed as inhibitors; further: potency means the concentration at half of the fitted maximal effect
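After 44 h co-culture of compound, cells and HCVcc-Cre (~0.5 moi), substrate is added for 15 min at room temperature and luciferase measured over 15 sec. Cells were seeded at 1,000/well and pre-cultured 4 h.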
The depositor's hits bear a star; ? = inconclusive; . = no result given; + = active, no number; ! = repeats disagree; [ ] = remark or other dose. Hits are enriched below; roughly 7.3% of the tested compounds scored in any of these assays. Unless noted, the call rests on the fitted dose curve; in most records, active means well fitted curve in the direction sought with a large enough effect; inconclusive means small, poorly fitted or top-dose-only effect, or another doubt; inactive means no such curve, though single readings can be large; an effect the other way counts as inactive or inconclusive. Unless noted, on the % scale 0 is the no-effect control and ±100 the full control effect.

SMILES | HCMV antiviral | FMDV antiviral | AmpC inh detg | AmpC inh no detg | HCV inhibitor
CCCCCCCNC(=O)C1(CC2CC(c3ccc(Cl)cc3)=NO2)CCNCC1 (stereo unspecified) | -99.7* | -25.1% | -0.6% | 150.9% | 8.5%
CCOc1cc(C(=O)Nc2ccc(-c3nc4ncccc4o3)cc2C)cc(OCC)c1OCC | 1.1 | -18.1% | -2.9% | . | .
COCCn1c(=S)[nH]c2cc(C(=O)N3CCN(Cc4ccc5c(c4)OCO5)CC3)ccc2c1=O | -99.0* | 14.1µM* | -10.4% | 0.9% | 14.1µM*
O=C(NCCn1cc(SCc2ccccc2F)c2ccccc21)c1c(F)cccc1F | 16.6 | ? | -8.7% | -21.8% | ?
COc1cccc(NC(=O)c2ccc(S(=O)(=O)NCc3cccnc3)cc2)c1 | -60.5* | 0.0% | 2.3% | -21.1% | 10µM*
O=C(Oc1cccc(OC(=O)c2ccco2)c1)c1ccco1 | 0.9 | -12.5% | 4.6% | -22.5% | 2.5%
CC(C)CCC(CCN1CCCC1)c1ccc2c(c1)OCO2 (stereo unspecified) | 9.2 | -16.3% | 3.7% | 35.3% | ?
COC(=O)CSc1nnc(-c2cccc(O)c2)o1 | -64.7* | 5.2% | 8.4% | . | .
O=C(O)c1ccccc1SCCS(=O)(=O)c1ccc(Cl)cc1Cl | . | 7.6% | 3.0% | -20.2% | 20.4%
O=C(NC1CC1)C1=C[C@H](c2csc3ccccc23)C[C@H](OCCCCO)O1 | 1.1 | -5.8% | 7.4% | 114.3% | -18.6%
O=[N+]([O-])c1cccc(-c2ccc(/C=N/Nc3nc(N4CCCCC4)nc(N4CCCCC4)n3)o2)c1 | -6.4 | -17.5% | 3.2% | -32.3% | 11.2µM*
COc1ccc(C2CC(c3ccc(Cl)cc3)=NN2c2ccc(S(N)(=O)=O)cc2)cc1 (stereo unspecified) | 13.4 | 0.0% | . | -24.4% | ?
Cc1nn(C(=O)c2cccc(F)c2)c(C)c1S(=O)(=O)N1CCCCCC1 | -91.2* | -1.4% | 4.7% | . | .
COc1ccc(Nc2nc(-c3sc(C)nc3C)cs2)c(OC)c1 | -14.8 | -15.5% | -3.4% | 111.1% | ?
COc1cccc(-n2c(/C=C/c3ccccn3)nc3ccccc3c2=O)c1 | ? | -29.3% | 8.6% | -9.8% | 13.3%
COc1ccc(-c2cc(C(=O)NCCc3ccccc3)c3c(-c4ccc(Cl)cc4)[nH]nc3n2)cc1 | -97.7* | -13.2% | -3.7% | . | .
COC(=O)CC1=C(C(=O)OC)C(c2cccs2)C(C#N)=C(N)O1 (stereo unspecified) | -100.7* | 0.0% | -0.7% | -5.0% | 22.2%
NS(=O)(=O)c1ccc(N2N=C(c3ccc(Br)cc3)CC2c2ccc(F)cc2)cc1 (stereo unspecified) | -16.8 | 22.4µM* | 0.2% | 5.62µM* | ?
Cc1ccc(C(=O)NCC(c2cccs2)S(=O)(=O)c2cccs2)cc1 (stereo unspecified) | 37.5 | ? | 4.2% | . | .
NS(=O)(=O)c1ccc(CCNC(=S)NC2CCCC2)cc1 | 79.9 | -4.9% | -6.5% | -15.9% | 9.2%
O=c1c(Cl)c(Cl)cnn1Cc1ccc(F)cc1 | -99.0* | 39.8µM* | -1.4% | 4.0% | 8.91µM*
Cc1ccc(-n2cc(-c3ccccc3)c3c(N4CCOCC4)ncnc32)cc1 | 34.2 | ? | -0.2% | 96.2% | ?
Cc1oc(-c2ccccc2Cl)nc1CSc1nc2c(c(=O)[nH]1)CCC2 | -15.5 | 22.4µM* | -16.1% | -35.7% | 1.3%[8.37 µM]
Fc1ccccc1-c1nc(NCCCN2CCOCC2)c2ccccc2n1 | -21.5 | -14.3% | -18.5% | -12.7% | 9.7%
O=C(N/N=C/c1ccccc1C(=O)O)c1ccc(COc2cccc3cccnc23)cc1 | -7.0 | 13.6% | 1.2% | -30.7% | 2.8%
SMILES | HCMV antiviral | FMDV antiviral | AmpC inh detg | AmpC inh no detg | HCV inhibitor
COc1ccccc1NC(=O)Cn1cc(C(=O)c2ccncc2)c(=O)c2cc(C)ccc21 | 27.6 | 0.6% | -7.2% | . | .
C=CCS(=O)(=O)N1CCCC(Cc2ccccc2C)(C(=O)OCC)C1 (stereo unspecified) | ? | -0.3% | ? | 35.2% | -5.7%
COc1ccc(-c2csc(-c3nc(-c4ccc(Br)s4)cs3)n2)cc1F | 3.4 | 5.2% | -1.2% | . | .
CN=c1scc(C)n1/N=C/c1ccc(O)c(O)c1O | -5.2 | -23.9% | 5.9% | -37.1% | -17.2%
CSc1nccc(-c2cc(Cl)c3c(c2)CC(CNC(=O)c2nonc2C)O3)n1 (stereo unspecified) | . | -13.2% | . | . | .
COc1ccc2c(c1)sc(=NC(=O)CS(=O)(=O)c1ccc(F)cc1)n2C | -73.4* | -18.3% | -13.6% | -38.6% | ?
Cc1cc(C)n(-c2nc(NCCN(C)C)c3c4c(sc3n2)CCCC4)n1 | -81.8* | ? | -11.4% | 129.7% | ?
Nc1ccn(CC(=O)NCc2ccccc2)c(=O)n1 | 23.0 | -3.6% | 2.7% | -11.6% | 21.2%
Cc1ccsc1/C=N/N1CCN(c2ccccn2)CC1 | -71.3* | 8.1% | -1.2% | -9.5% | -27.1%
COc1ccc2c(c1)c1c(c(=O)n(-c3ccc(F)c(Cl)c3)c(=O)n1Cc1ccccc1C)n2C | 0.8 | 6.9% | -2.0% | . | .
c1ccc(-c2cc(NCCN3CCCCC3)c3ccccc3n2)cc1 | -99.6* | ? | -0.9% | -2.8% | ?
Cc1nc2cc(-c3ccsc3-n3c(C)ccc3C)[nH]n2c(=O)c1Cl | -12.5 | 31.6µM* | -1.4% | -50.1% | 19.5%
CN(C)CCCN(C(=O)c1ccc2ccccc2c1)c1nc2cc3c(cc2s1)OCO3 | -62.2* | -9.0% | 2.9% | 58.7% | ?
O=C(CSc1nnc(C2COc3ccccc3O2)o1)NC1CCCCC1 (stereo unspecified) | 8.5 | 18.5% | -4.9% | 39.8µM* | -16.7%
COc1ccc(-n2nnc3c(=O)n(CC(=O)NCC4CCCO4)cnc32)cc1 (stereo unspecified) | -101.8* | -8.1% | -21.5% | 5.8% | 1.4%
N#CC(C#N)=C(Nc1ccc(F)cc1)SCc1cccc(F)c1 | -98.6* | ? | -4.7% | -42.7% | 10µM*
CC(C)n1cc(/C=N/Nc2ccc(C(=O)O)cc2)c2ccccc21 | -39.4 | 3.55µM* | -1.1% | -34.7% | -2.7%
CC(C)(C)OC(=O)N(CCc1ccccc1)Cc1ccccc1OCc1ccc(NC(=O)C2CCC2)cc1 | ? | -19.4% | . | . | 0.562µM*
O=[N+]([O-])c1cccc(-n2cccc2/C=N/Nc2nc(N3CCCCC3)nc(N3CCCCC3)n2)c1 | -9.1 | -11.2% | 3.3% | -24.4% | ?
